Source: PubChem
An excerpt weighted towards active compounds, which were near 7.3% of everything screened.
KinaseGlo FLuc: blocks Kinase-Glo luciferase, a counter-screen artifact; Q27757; Kinase-Glo luciferase, ATP luminescence, 8 min; Potency, µM (top dose mostly 38.3 µM), most hits filed as inhibitors; actives 0.28% (n = 200,000); AID 1379; note: nearly all actives have a fitted effect of over 60% in size
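Substrate mix (final 50 mM imidazole pH 7.2, 50 mM KCl, 7 mM MgCl2, 10 uM ATP, 0.01% Tween 20, 0.05% BSA) plus pin-tool compound, then Kinase-Glo detection mix; 8 min ambient, luminescence read.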
FLuc modulator: inhibits or activates purified firefly luciferase, miR-21 counter-screen; P08659; purified FLuc, Km substrates, luminescence inhibition; Potency, µM (doses to about 57.5 µM), most hits filed as inhibitors; actives 6.9% (n = 360,000); note: nearly all actives have a fitted effect of over 55% in size
Target sequence (P08659 whole entry, looked up): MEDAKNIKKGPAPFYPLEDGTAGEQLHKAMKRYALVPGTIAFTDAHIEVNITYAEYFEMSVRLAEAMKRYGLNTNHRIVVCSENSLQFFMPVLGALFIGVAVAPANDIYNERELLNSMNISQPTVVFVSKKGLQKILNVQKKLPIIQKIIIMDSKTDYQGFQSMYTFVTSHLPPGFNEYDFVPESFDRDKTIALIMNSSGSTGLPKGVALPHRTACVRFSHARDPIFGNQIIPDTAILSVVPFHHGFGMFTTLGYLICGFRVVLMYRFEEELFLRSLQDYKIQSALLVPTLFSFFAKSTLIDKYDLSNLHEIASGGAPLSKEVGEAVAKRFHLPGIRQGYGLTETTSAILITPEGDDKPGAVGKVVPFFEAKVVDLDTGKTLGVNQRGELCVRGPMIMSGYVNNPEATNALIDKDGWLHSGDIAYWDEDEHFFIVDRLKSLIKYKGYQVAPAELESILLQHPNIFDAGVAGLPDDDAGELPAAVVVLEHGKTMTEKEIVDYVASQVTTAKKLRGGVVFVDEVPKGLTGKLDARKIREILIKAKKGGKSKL
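Biochemical qHTS of compounds, final roughly 60 µM downward over six points, against 10 nM purified firefly luciferase using Km concentrations of substrates (10 uM D-luciferin, 10 uM ATP) in Tris acetate pH 7.5 buffer; luminescence output.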
ELG1 genotoxic: genotoxicity induction in ELG1-luciferase HEK293T cells | Potency, µM (series often up to 46 µM), most hits filed as activators | AID 504466 | actives 1.3% (n = 330,000) | HEK293T ELG1-luciferase reporter, luminescence, 16 h; note: nearly all actives have a fitted effect of over 60% in size
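Step 1: seed 2,000 HEK293T ELG1-luciferase cells per well. Step 2: add compound or DMSO, incubate 16 hr at 37 °C. Step 3: ONE-Glo, 30 min at room temperature, read luminescence.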
Rab9 prom act: activators of Rab9 promoter. Huh7 Rab9 promoter-luciferase reporter, luminescence, 24 h. Potency, µM (doses to about 9.22 µM), actives largely listed as activators. actives 2.8% (n = 320,000); note: nearly all actives have a fitted effect of over 60% in size
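Huh7 reporter line, Rab9 promoter upstream of luciferase. Compound exposure 24 h at 37 °C in reduced-serum medium with 10% FBS. Read-out: luminescence.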
SMN2 splice enh: enhancers of SMN2 splice variant expression. HEK293 SMN2-luciferase splicing reporter, luminescence, 30-36 h. Potency, µM (series often up to 46.1 µM), usual class: activators. actives 2.8% (n = 210,000); note: nearly all actives have a fitted effect of over 55% in size
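qHTS luciferase splicing reporter: luminescence rises when SMN2 exon 7 is included in transfected HEK293 cells. Compound exposure lasted 30-36 h at 37C, with 4.5 mM final sodium butyrate as control, followed by a ONE-Glo read.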
NPC1 promoter act: activators of NPC1 promoter. actives 2.4% (n = 320,000). Huh7 NPC1 promoter luciferase reporter, 24 h. Potency, µM (doses to about 9.22 µM), actives largely listed as activators; note: nearly all actives have a fitted effect of over 60% in size
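Cells: Huh7 expressing luciferase under the NPC1 promoter, 1500/well. Seeded 2 h, compound added, incubated 24 h at 37 °C. Luciferase reagent, 10 min ambient, then luminescence.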
Hits are given with their value; - = inactive; ? = inconclusive; . = no result shown; [ ] = another dose, or the depositor's remark. Calls come from the whole dose curve; as a rule, active = well fitted curve in the direction sought with a large enough effect; inconclusive = small, poorly fitted or top-dose-only effect, or another doubt; inactive = no such curve, though single readings can be large; an effect the other way counts as inactive or inconclusive.

SMILES | KinaseGlo FLuc | FLuc modulator | ELG1 genotoxic | Rab9 prom act | SMN2 splice enh | NPC1 promoter act
CC(/C=C/c1ccccc1)=N/NC(=O)c1cc([N+](=O)[O-])cc([N+](=O)[O-])c1 | - | - | - | - | - | -
CCOC(=O)C1CCCN(S(=O)(=O)c2cc(-c3onc(C)c3C)ccc2OC)C1 (centres undefined) | . | - | . | . | . | .
COC(=O)C1=NN(C(=O)c2ccccc2)C(O)(c2ccc([N+](=O)[O-])cc2)C1 (centres undefined) | . | 24µM | - | - | . | -
COc1ccc(C(=O)Nn2c(SCC(=O)NC3CCCC3)nc3ccccc3c2=O)cc1 | - | 9.53µM | ? | 0.891µM | - | 3.16µM
O=C(c1cc2ccccc2oc1=O)N(Cc1ccco1)C1CCS(=O)(=O)C1 (centres undefined) | - | 15.1µM | 18.4µM | ? | - | ?
COC(=O)c1c(Oc2ccc(C(C)=O)cc2)nnc(-c2ccccc2)c1-c1ccccc1 | . | - | . | . | - | .
COC(=O)c1ccc(COc2ccccc2/C=C(\C#N)C(=O)Nc2ccc(C)cc2)cc1 | - | 8.49µM | 20.6µM | 2.82µM | - | ?
Cn1cnc2cc(NC(=O)c3cccs3)ccc21 | - | 17µM | ? | 2.8µM | . | ?
Cc1cc(NS(=O)(=O)c2ccc(NC(=S)NC(=O)/C=C/c3ccccc3)cc2)no1 | . | - | - | - | . | -
Cc1ccc(C(=O)Nc2nc(C(C)(C)C)cs2)s1 | - | 5.4µM | 4.6µM | 3.2µM | - | ?
CCOC(=O)c1cc(-c2ccccc2)n(CC(=O)Nc2cc(Cl)c(OC)cc2OC)c1C | . | - | . | . | . | .
COc1ccc(S(=O)(=O)N(C)CC(=O)O)cc1C | - | . | . | . | . | .
CN(C)c1ccc(CN(CC2CCCO2)C(=O)COc2ccccc2Cl)cc1 (centres undefined) | . | - | . | . | - | .
CCOC(=O)c1sc(=NC(=O)CCSc2ccccc2)n(C)c1C | - | ? | ? | ? | ? | ?
Cc1ccc(-c2nnc(Nc3ccc(C(=O)N(C)C)cc3)c3ccccc23)cc1S(=O)(=O)NC(C)(C)CO | . | 21.3µM | - | - | . | -
Cc1ccc(C(=O)/C=C/c2cn(CN3CCN(C)CC3)c3ccccc23)cc1 | - | 4.8µM | 15µM | ? | - | ?
O=C(N/N=C/c1ccc(O)cc1)c1ccncc1 | . | - | - | -[1.84 µM] | . | -
Cc1cc(C(=O)CSc2nnnn2C)c(C)n1-c1cccc(F)c1 | - | 7.57µM | ? | 1.26µM | 12.6µM | 3.98µM
CCOc1ccc(N/C=C/C(=O)c2ccc(OC)cc2)c([N+](=O)[O-])c1 | ? | 0.85µM | ? | 1.1µM | - | 0.4µM
COc1ccc(-c2cc3c(=O)n(CC(=O)NCCCN4CCC(Cc5ccccc5)CC4)ncn3n2)cc1 | . | 4.78µM | ? | ? | . | ?
COc1ccc(OCc2cc(C(=O)N3CCCCCCC3)no2)c(Cl)c1 | . | ? | ? | - | . | -
O=C(Nc1ccccc1O)c1ccc([N+](=O)[O-])cc1 | . | - | - | - | . | ?
CC1C/C(=C\c2cccnc2)C(=O)/C(=C/c2cccnc2)C1 (centres undefined) | - | - | - | - | -[1.84 µM] | -
O=C1N/C(=C\c2ccc(O)cc2)C(O)=C1C=NCc1ccccc1 | - | 12µM | - | - | - | -
C=CC(C1=CC(=O)C(OC)=C(OC)C1=O)c1ccccc1 (centres undefined) | - | . | . | . | - | .
SMILES | KinaseGlo FLuc | FLuc modulator | ELG1 genotoxic | Rab9 prom act | SMN2 splice enh | NPC1 promoter act
COc1ccccc1N1CCN(C(=O)c2ccc(-c3ccccc3)cc2)CC1 | . | 23.9µM | - | - | . | -
COc1ccc(C2=NN(C)C(=NCc3ccccc3)SC2)cc1 | - | ? | - | - | - | -
COc1ccc(NC(=O)c2cccs2)cc1OC | - | ? | 23µM | - | . | -
Cc1cc(=O)n2nc(N3CCC(C(=O)Nc4c(C)cccc4C)CC3)sc2n1 | . | - | . | . | - | .
COC(=O)c1ccc2c(=O)[nH]c(CCl)nc2c1 | - | - | - | - | - | -
NC(=S)NN=Cc1ccc(-c2ccc(S(=O)(=O)Nc3ncccn3)cc2)o1 | . | . | - | . | . | .
CCC(=O)Nc1cccc(-c2ccc(N3CCC(C)CC3)nn2)c1 | . | 0.135µM | 0.731µM | 0.316µM | . | 0.316µM
COc1ccc2c(c1)CCc1c(C(=O)Nc3c(C)nn(Cc4c(Cl)cccc4Cl)c3C)noc1-2 | . | - | . | . | - | .
Cc1cccc(NC(=O)C2=C(O)c3ccccc3N(C)S2(=O)=O)c1 | - | 17µM | - | - | - | -
O=C(O)c1ccc(COc2ccc3c4c(c(=O)oc3c2)CCC4)o1 | . | ? | - | - | . | -
